In PubChem BioAssay (NCATS):
Results filed as inconclusive are left out. Activity calls are given as the source filed them. Unless noted, calls come from the whole dose curve; as a rule, active = well fitted curve in either direction with a large enough effect (not every such curve was filed as active); inconclusive = small, poorly fitted or top-dose-only effect, or another doubt; inactive = flat fitted curve, though single readings scatter.

Assays:
[1] = AP1 Signaling Pathway (AID 357); conditions: ME-180 AP-1-bla reporter, EGF-induced, beta-lactamase ratio, 5 h; at 17.2 µM (top of the series) unless noted;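 note: ME-180 reporter cells stimulated with EGF at its EC50 level; % is set by controls: 0 for no effect and ±100 for the full control effect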
In short: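 First, ME-180 AP-1-bla cells were cultured overnight at 37 °C in low-serum Opti-MEM. Next, titrated compounds with EC50 EGF were incubated 5 hours. Finally, CCF4 was added for 2.5 hours and the 460/530 nm ratio recorded.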

[2] = NFAT Signaling Pathway (AID 444); conditions: Jurkat NFAT-bla M1, carbachol, beta-lactamase ratio, 5 h; at 17.2 µM (top of the series) unless noted;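 note: carbachol stimulus at about its EC50 of 1 µM final; % is set by controls: 0 for no effect and ±100 for the full control effect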
In short: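 Read-out: CCF4 FRET ratio (460 nm/530 nm) after 1 h RT dye loading, used for %activity and AC50 from titration series. Cells: Jurkat NFAT-β-lactamase/M1 line, treated with compound plus 1 uM carbachol for 5 h, 37 °C.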

[3] = Stat Signaling Pathway (AID 446); conditions: ME-180 (cervical carcinoma) SIE beta-lactamase reporter, IL-6 stimulated, 5 h; at 17.2 µM (top of the series) unless noted;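 note: ME-180 cervical cancer cells given 40 pM IL-6 alongside compound; SIE-controlled beta-lactamase reporter measured as 460/530 nm FRET emission ratio; % is set by controls: 0 for no effect and ±100 for the full control effect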
In short: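 FRET read-out (405 nm excitation, 460/530 nm emission) of a beta-lactamase reporter under a STAT-inducible element in ME-180 cervical carcinoma cells. Cells with compound receive 40 pM IL-6 for 5 h. Values are normalised to AC90 stimulation and AC90 JAK-inhibitor controls.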

[4] = molecular target: Glucocorticoid receptor (Homo sapiens) (UniProt P04150); assay: GR-GFP Redistribution (AID 450;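 active = compounds whose dose series gives a full or clear partial fitted curve of increased nuclear translocation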; note: potency is the fitted concentration of half-maximal effect)
Chain of Glucocorticoid receptor (Homo sapiens) (P04150 whole entry, looked up): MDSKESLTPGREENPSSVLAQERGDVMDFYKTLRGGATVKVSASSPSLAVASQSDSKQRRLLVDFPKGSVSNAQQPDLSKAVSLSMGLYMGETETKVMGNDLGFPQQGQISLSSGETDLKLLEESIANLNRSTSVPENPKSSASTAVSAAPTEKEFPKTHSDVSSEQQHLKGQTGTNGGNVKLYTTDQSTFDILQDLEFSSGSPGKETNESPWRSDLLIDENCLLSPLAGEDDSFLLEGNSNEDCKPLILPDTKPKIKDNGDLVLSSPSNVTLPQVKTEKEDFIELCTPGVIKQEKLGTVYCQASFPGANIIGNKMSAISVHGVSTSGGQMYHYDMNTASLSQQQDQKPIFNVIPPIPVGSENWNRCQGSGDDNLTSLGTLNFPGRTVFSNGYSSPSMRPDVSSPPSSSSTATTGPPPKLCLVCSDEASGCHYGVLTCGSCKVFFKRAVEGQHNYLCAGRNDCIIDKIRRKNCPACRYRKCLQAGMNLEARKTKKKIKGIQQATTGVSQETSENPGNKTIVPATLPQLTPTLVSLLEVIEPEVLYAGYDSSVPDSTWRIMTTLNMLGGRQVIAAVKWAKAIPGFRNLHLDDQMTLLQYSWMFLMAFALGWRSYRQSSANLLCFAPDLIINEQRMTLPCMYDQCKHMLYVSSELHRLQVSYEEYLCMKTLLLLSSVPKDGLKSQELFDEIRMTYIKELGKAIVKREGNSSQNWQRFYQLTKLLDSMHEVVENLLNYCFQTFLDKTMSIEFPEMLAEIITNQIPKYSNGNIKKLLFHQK

O=C(NCCOCCOCCNC(=O)c1cccnc1)c1cccnc1
inactive: activity change, negative = inhibition [1] -1.69% | activity change, negative = inhibition [2] -1.99% | activity, negative = inhibition [3] 3.22% | Potency [4] > 20.6 µM

CCOc1ccccc1N1CCN(c2nc3ccccc3nc2C(C#N)C(=O)OC)CC1 (stereo not given)
active: activity change, negative = inhibition [2] -106%
inactive: activity change, negative = inhibition [1] -24.3% | activity, negative = inhibition [3] -16.5% | Potency [4] > 20.6 µM

C=CCN=C(NC#N)SCCc1ccccc1
inactive: activity change, negative = inhibition [1] -4.76% | activity change, negative = inhibition [2] 7.9% | activity, negative = inhibition [3] 5.61% | Potency [4] > 20.6 µM

C=CCn1c(=S)[nH]c2ccccc2c1=O
inactive: activity change, negative = inhibition [1] -3% | activity change, negative = inhibition [2] 10.1% | activity, negative = inhibition [3] 4.87% | Potency [4] > 20.6 µM

CC(=O)Nc1cnc2ccccc2n1
inactive: activity change, negative = inhibition [1] 2.26% | activity change, negative = inhibition [2] -13.5% | activity, negative = inhibition [3] 7.01% | Potency [4] > 20.6 µM

Fc1cc(F)c(F)c(SCCc2ccncc2)c1F
inactive: activity change, negative = inhibition [1] -7.09% | activity change, negative = inhibition [2] -5.43% | activity, negative = inhibition [3] -0.589% | Potency [4] > 20.6 µM

CCc1nc(N2CCN(C(=O)c3ccccc3)CC2)c(C#N)c2c1COC(C)(C)C2
inactive: activity change, negative = inhibition [1] -17.6% | activity change, negative = inhibition [2] 21.3% | activity, negative = inhibition [3] -14% | Potency [4] > 20.6 µM

CC1CN(C2CCN(C(=O)COc3ccccc3)CC2)CC(C)O1 (stereo not given)
inactive: activity change, negative = inhibition [1] -6.79% | activity change, negative = inhibition [2] -12.5% | activity, negative = inhibition [3] -1.27% | Potency [4] > 20.6 µM

CCOC(=O)c1cc2cc(OC)ccc2[nH]1
inactive: activity change, negative = inhibition [1] -4.55% | activity change, negative = inhibition [2] -5% | activity, negative = inhibition [3] -4.94% | Potency [4] > 20.6 µM

COCCNc1oc(-c2ccc(F)cc2)nc1C#N
inactive: activity change, negative = inhibition [1] -13.6% | activity change, negative = inhibition [2] 7.25% | activity, negative = inhibition [3] -2.97% | Potency [4] > 20.6 µM

C=CCNc1nc(NCc2ccccc2)c(C#N)c2c1CN(C)CC2
inactive: activity change, negative = inhibition [1] 23.1% | activity change, negative = inhibition [2] 5.41% | activity, negative = inhibition [3] 25.2% | Potency [4] > 20.6 µM

Cc1ccc(N2C(=O)[C@@H]3[C@H](C2=O)C2CCCN2[C@@H]3C(=O)c2ccccc2)cc1 (stereo not given in full)
inactive: activity change, negative = inhibition [1] -15.8% | activity change, negative = inhibition [2] 9.36% | activity, negative = inhibition [3] -3.84% | Potency [4] > 20.6 µM

CC1(C)NC(=O)N(CC(O)COc2ccccc2C(=O)Nc2ccccc2)C1=O (stereo not given)
inactive: activity change, negative = inhibition [1] -6.46% | activity change, negative = inhibition [2] 9.58% | activity, negative = inhibition [3] 3.3% | Potency [4] > 20.6 µM

CC(C)CNc1nc2c(c(=O)n(C)c(=O)n2C)n1Cc1cccc(Br)c1
inactive: activity change, negative = inhibition [1] -13.5% | activity change, negative = inhibition [2] -2.14% | activity, negative = inhibition [3] -18.2% | Potency [4] > 20.6 µM

CCOC(=O)CNC(=O)CNC(=O)c1ccc(OCC(C)C)cc1
inactive: activity change, negative = inhibition [1] -5.66% | activity change, negative = inhibition [2] 8.09% | activity, negative = inhibition [3] -1.49% | Potency [4] > 20.6 µM

Cc1noc(COc2ccccc2OCC(O)CNC(C)(C)C)n1 (stereo not given)
inactive: activity change, negative = inhibition [1] 4.01% | activity change, negative = inhibition [2] -1.96% | activity, negative = inhibition [3] 1.99% | Potency [4] > 20.6 µM

CCc1[nH]c(=O)c(C#N)c2c1CSC(C)(C)C2
inactive: activity change, negative = inhibition [1] 5.95% | activity change, negative = inhibition [2] 3.33% | activity, negative = inhibition [3] 9.69% | Potency [4] > 20.6 µM

COc1cc(C)nc(Oc2ccc(=O)n(C)n2)n1
inactive: activity change, negative = inhibition [1] 8.82% | activity change, negative = inhibition [2] -8.27% | activity, negative = inhibition [3] 1.84% | Potency [4] > 20.6 µM

COc1ccc(C2N3CC4(C)CN2CC(C)(C3)C4O)cc1OC (stereo not given)
inactive: activity change, negative = inhibition [1] 9.87% | activity change, negative = inhibition [2] -5.44% | activity, negative = inhibition [3] 15.4% | Potency [4] > 20.6 µM

CCOc1ccc(S(=O)(=O)N(C)C)cc1-c1nc2c(C(C)(C)C)nn(C)c2c(=O)[nH]1
inactive: activity change, negative = inhibition [1] 5.08% | activity change, negative = inhibition [2] 8.6% | activity, negative = inhibition [3] -17.2% | Potency [4] > 20.6 µM

Cn1c(=O)c2c(nc(NCC(O)CO)n2CCc2ccccc2)n(C)c1=O (stereo not given)
inactive: activity change, negative = inhibition [1] 8.87% | activity change, negative = inhibition [2] -3.8% | activity, negative = inhibition [3] 1.91% | Potency [4] > 20.6 µM

COc1cccc2c(=O)c(SC(F)(F)C(F)C(F)(F)F)c(C)[nH]c12 (stereo not given)
inactive: activity change, negative = inhibition [1] -13.4% | activity change, negative = inhibition [2] 4.93% | activity, negative = inhibition [3] 2.33% | Potency [4] > 20.6 µM

CC(=O)c1cccc(N=C2NC(=O)C(CO)(CO)S2)c1
inactive: activity change, negative = inhibition [1] 3.54% | activity change, negative = inhibition [2] -3.93% | activity, negative = inhibition [3] 4.42% | Potency [4] > 20.6 µM

CCOC(=O)CC(C#N)c1cn(C)c2ccccc12 (stereo not given)
inactive: activity change, negative = inhibition [1] 8.21% | activity change, negative = inhibition [2] -8.09% | activity, negative = inhibition [3] 3.49% | Potency [4] > 20.6 µM

C=CCNc1nc(N2CCOCC2)c(C#N)c2c1CN(C)CC2
inactive: activity change, negative = inhibition [1] 4.63% | activity change, negative = inhibition [2] -4.25% | activity, negative = inhibition [3] 2.07% | Potency [4] > 20.6 µM
